Only some compounds are listed: those with a hit (about 8% of all), similar ones and a draw of the others.
HT1080 IDH1KD tx: HT-1080 IDH1 knockdown cell toxicity (counter line). HT-1080 IDH1 knockdown viability, ATP luminescence, 48 h. Potency, µM (series often up to 46.1 µM), for inactives: at the highest dose activity, negative = toxicity, hits mostly cytotoxic. 360,000 tested, 2% active;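 further: 0% = DMSO wells and -100% = cell-free medium wells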
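Luminescent ATP read-out (CellTiter-Glo, 10 min at room temperature) after 48 h compound exposure at 37 °C gave viability of IDH1-knockdown HT-1080 cells. Activity was normalised to DMSO and cell-free wells, then fitted as concentration-response curves.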
SW480 rereplic: induces DNA re-replication in SW480 colon adenocarcinoma cells | SW480 DNA re-replication, Hoechst DNA content imaging, 48 h | Potency, µM (series often up to 46.1 µM), without a hit: at the top dose re-replication activation, hits mostly activators | 340,000 tested, 1.8% active; further: % of control where 0% means no effect; nearly all actives have a fitted effect of over 55% in size
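Image-based read-out: total Hoechst fluorescence of nuclei (405 nm excitation, 500-530 nm emission), with hits raising the fraction of high-intensity nuclei. SW480 colon cells incubated 48 hr with compounds at 37 C.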
HT1080NT lethal: kills 2HG-producing HT-1080-NT fibrosarcoma cells; HT-1080-NT fibrosarcoma viability, CellTiter-Glo ATP luminescence, 48 h; 360,000 tested, 1.6% active; AID 686970; Potency, µM (highest dose often 46.1 µM), without a hit: top-dose activity, negative = less viability, usual class: cytotoxic;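 further: NT is the 2HG producing partner of a matched IDH1 knockdown line; 0% = DMSO-treated cells and -100% = media-only wells without cells; nearly all actives have a fitted effect of over 55% in size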
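Viability of the 2HG-overproducing fibrosarcoma line after 48 hours of compound exposure at 37 degrees C was determined by luminescence with CellTiter-Glo, and concentration-effect curves were then fitted and categorized.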
MCF10A rereplic: induces DNA re-replication in MCF 10a normal breast cells | AID 624296 | MCF 10A DNA re-replication, Hoechst nuclear intensity, 48 h | Potency, µM (series often up to 46.1 µM), inactives show top-dose activity, positive = re-replication, most hits filed as activators | 350,000 tested, 2.9% active; further: % of control where 0% means no effect; nearly all actives have a fitted effect of over 50% in size
KB-V1 MDR tox: kills drug-selected multidrug resistant KB-V1 cells | KB-V1 MDR cells viability, CellTiter-Glo, 72 h | AID 1347076 | 400,000 tested, 3.4% active | Potency, µM (series often up to 46.1 µM), most hits filed as cytotoxic; further: on the % scale 0 is the no-effect control and ±100 the full control effect; nearly all actives have a fitted effect of over 60% in size
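Potencies derive from concentration-effect curves fitted to normalized luminescence (CellTiter-Glo) of KB-V1 cells treated for 72 h at 37 degrees C in phenol-red-free DMEM containing 10% FBS.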
KB-3-1 tox: KB-3-1 parental cell cytotoxicity | Potency, µM (highest dose often 46.1 µM), hits mostly cytotoxic | AID 1347075 | KB-3-1 viability, CellTiter-Glo ATP luminescence, 72 h | 400,000 tested, 1.4% active; further: on the % scale 0 is the no-effect control and ±100 the full control effect; nearly all actives have a fitted effect of over 60% in size
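Cells are dispensed, compounds pinned in, plates held at 37 °C for 72 h, then CellTiter-Glo is added and luminescence read after 10 minutes. Cell line: parental KB-3-1 in phenol-red-free DMEM, 10% FBS.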
* marks the source's active call; other numbers are inactive results; i = inactive; ? = inconclusive; . = not tested or not shown; [ ] = another dose, or the depositor's remark. The call rests on the fitted dose curve; in most records, active means well fitted curve in the direction sought with a large enough effect; inconclusive means small, poorly fitted or top-dose-only effect, or another doubt; inactive means no such curve, though single readings can be large; an effect the other way counts as inactive or inconclusive. Potency means the concentration at half of the fitted maximal effect.

SMILES | HT1080 IDH1KD tx | SW480 rereplic | HT1080NT lethal | MCF10A rereplic | KB-V1 MDR tox | KB-3-1 tox
Cc1cc(Cl)c(OCCN2C(=O)NC(C)(C)C2=O)c(Br)c1 | -7% | -23% | -3% | 1% | i | i
O=C(CN1C(=O)S/C(=C\c2ccc(Cl)cc2)C1=O)NC1C=CS(=O)(=O)C1 (stereo not given) | -9% | 23µM* | -1% | ? | i | i
O=C(Cn1ncc(Cl)c(Cl)c1=O)NC1CCS(=O)(=O)C1 (stereo not given) | 2% | ? | -5% | ? | i | i
Clc1nc(-c2cccnc2)nc2scc(-c3ccccc3)c12 | -3% | 12µM* | -4% | 16µM* | i | i
Nc1nonc1-c1nc2ccccc2n1Cc1c(Cl)cccc1Cl | . | . | . | . | ? | i
CCOC(=O)c1ccccc1NC(=O)Cn1nnc2sc3c(c2c1=O)CCCC3 | . | . | . | . | i | i
O=[N+]([O-])c1ccc(Oc2cccc(Br)c2)c2ccncc12 | ? | ? | 21µM* | ? | ? | ?
CN(C)c1ccc(S(=O)(=O)N2CCCCC2)cc1NC(=O)CCNC(=O)c1ccc(Cl)cc1 | -2% | -1% | -1% | 4% | 21µM* | i
COc1ccc(NC2=C(Cl)C(=O)N(CCc3ccccc3)C2=O)c(OC)c1 | -2% | -7% | 0% | -2% | 13µM* | i
S=C(NCCCN(Cc1ccc(Cl)cc1)c1ccc(Br)cn1)NCc1ccc2nc[nH]c2c1 | . | . | . | . | i | i
c1ccc(OCCNc2nc(NCC3CC3)nc3ccsc23)cc1 | ? | . | 21µM* | . | ? | i
COc1ccc(C(=O)NC(=S)NNC(=O)c2ccc(C)cc2)cc1 | ? | -1% | ? | 9% | i | ?
Clc1ccc(/C=C/c2ccnc3ccccc23)cc1 | . | . | . | . | i | i
O=C(CCCCn1c(=O)c2ccccc2n(Cc2ccc(Cl)cc2)c1=O)NCc1ccccc1Cl | . | . | . | . | ? | i
CC(O)(C(=O)c1ccccc1)c1ccccc1 (stereo not given) | 5% | . | 26% | . | i | i
CCN1CCc2c(sc(NC(=O)c3ccc(S(=O)(=O)N4CCOCC4)cc3)c2C(=O)OC)C1 | ? | ? | ? | 15µM* | i | i
O=C(NCC(c1ccco1)S(=O)(=O)c1cccs1)c1ccccc1 (stereo not given) | . | . | . | . | i | i
CCc1ccccc1NC(=O)Cn1c(=O)n(Cc2ccco2)c(=O)c2ccccc21 | . | . | . | . | i | i
Cc1cc(-n2c(C)cc(C(=O)CSc3[nH]c(=O)cc(C(F)(F)F)c3C#N)c2C)no1 | 0% | 3.3µM* | -4%[9.24 µM] | ? | i | i
CCc1nn(CC(=O)NCCc2ccc(Cl)cc2)c(=O)c2cc3c(OC)cccc3n12 | . | . | . | . | ? | i
Cc1ccccc1N=C(c1ccccc1)C1C(=O)c2ccccc2C1=O | ? | . | ? | . | 21µM* | ?
CCOc1ccc(-c2cc(CCCC(=O)NCCc3ccc(SC)cc3)no2)cc1 | . | . | . | . | i | i
COc1ccc(-c2cnc3c(c2)CCC3(C#N)C#N)cc1 | -24% | 3.3µM* | 0% | 4.1µM* | i | i
C(=C\c1ccnc2ccccc12)/c1ccc(-[n+]2cc[n+](-c3ccc(/C=C/c4ccnc5ccccc45)cc3)cc2)cc1 | . | . | . | . | i | i
Cc1ccccc1NC(=S)NC(=O)CCc1ccccc1 | ? | 4% | 10µM* | -3% | ? | i
SMILES | HT1080 IDH1KD tx | SW480 rereplic | HT1080NT lethal | MCF10A rereplic | KB-V1 MDR tox | KB-3-1 tox
CCN1CCc2c(sc(NC(=O)c3ccc(C(=O)c4ccccc4)cc3)c2C(N)=O)C1 | ? | 3% | 21µM* | ? | i | i
CCCN1C(=O)/C(=C/c2ccc(N3CCOCC3)cc2)NC1=S | 17% | 2% | 11% | 15% | ? | i
Cc1cccc(NC(=O)CSc2cc(C)c(C#N)c3nc4ccccc4n23)c1 | -26% | 2.9µM* | ? | 5% | i | i
COc1ccc(-n2cnc3cc(NC(=O)c4ccco4)ccc32)cc1 | -15% | 12% | 13% | 18% | 16µM* | ?
Cc1noc(/C=C/N(C)C)c1S(=O)(=O)N1CCc2ccccc21 | ? | 14% | 0% | 18µM* | i | i
Cc1c(O)ccc(/C(Cc2ccc3ccccc3n2)=N\O)c1O | -3% | 5% | -2% | ? | ? | 16µM*
COc1ccc2cnnc(SCC(=O)Nc3ccc(C(C)=O)cc3)c2c1OC | 0% | -6% | 1% | -9% | 5.2µM* | i
CN(C)S(=O)(=O)c1cccc(NC(=S)Nc2cccc3cnccc23)c1 | -26% | ? | -18% | 21µM* | i | ?
O=C(CSc1nnc(CNC(=O)c2cccc(F)c2)n1-c1ccccc1)Nc1ccccc1F | . | . | . | . | i | i

Screening results from PubChem.
